Calls of active or inactive are those of the source.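 How the source made its calls: active means every separate test run called active, meaning the signal drops and a potency is fitted within twice the top valid dose; inconclusive means runs disagree, poor fit, or flat partial inhibition; inactive means all runs inactive, flat, opposite direction or too weak.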
Biological target: Mitogen-activated protein kinase 3 (Homo sapiens) (UniProt P27361)
Assay: inhibition of MAPK3 kinase activity – biochemical, ADP-Glo luminescence, cherry pick, set 2, selectivity assay for Dyrk1A inhibitor NFAT project, dose response (AID 602295)

Chain of Mitogen-activated protein kinase 3 (Homo sapiens) (P27361 whole entry, looked up): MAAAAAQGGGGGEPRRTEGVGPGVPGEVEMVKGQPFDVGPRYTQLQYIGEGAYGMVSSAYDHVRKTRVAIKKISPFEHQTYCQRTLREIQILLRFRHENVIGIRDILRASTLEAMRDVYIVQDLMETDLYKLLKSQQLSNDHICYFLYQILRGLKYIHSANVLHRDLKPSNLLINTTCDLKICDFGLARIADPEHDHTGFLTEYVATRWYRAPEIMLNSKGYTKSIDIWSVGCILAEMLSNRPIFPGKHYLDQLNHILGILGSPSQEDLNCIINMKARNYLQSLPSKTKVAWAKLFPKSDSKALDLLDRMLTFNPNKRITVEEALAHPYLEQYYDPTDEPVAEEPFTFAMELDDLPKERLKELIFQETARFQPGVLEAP

`COc1ccc2c(c1)[nH]c1c(C)nccc12` was tested, and the outcome was “inactive”.

From PubChem BioAssay AID602295 (Broad Institute, 2012)
